SARS PLpro yeast: blocks SARS-CoV papain-like protease in a yeast assay; S. cerevisiae expressing SARS-CoV PLpro, growth rescue; AID 485353; 330,000 tested, 0.19% active; Potency, µM (top dose mostly 32.9 µM), without a hit: at the top dose activity, positive = growth rescue, usual class: activators; calls by dose curve; also: 0% is about no effect; nearly all actives have a fitted effect of over 55% in size
Pf growth 48h: P. falciparum growth inhibition at 48 hours (one generation); P. falciparum luciferase growth in erythrocytes, 48 h; Potency, µM (highest dose often 28.7 µM), for inactives: at the highest dose activity change, negative = inhibition, hits mostly inhibitors; 310,000 tested, 5.9% active; AID 504832; also: % is scaled to controls: 0 for no effect and ±100 for the full control effect
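Parasite viability was followed by luminescence of a genomically integrated firefly luciferase. Cultures held 0.1% parasitemia at 2% hematocrit (final), incubated under 5% CO2 at 37 C.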
AmpC inh no detg: AmpC beta-lactamase inhibition without detergent | AmpC nitrocefin hydrolysis, absorbance 480 nm, 0.0001% Triton | Potency, µM (doses to about 57.1 µM), without a hit: at the highest dose activity change, negative = inhibition, actives largely listed as inhibitors | 330,000 tested, 0.52% active | AID 485341;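 also: plate controls were no compound for no effect and no enzyme for full effect; nearly all actives have a fitted effect of over 20% in size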
Target sequence (P00811 whole entry, looked up): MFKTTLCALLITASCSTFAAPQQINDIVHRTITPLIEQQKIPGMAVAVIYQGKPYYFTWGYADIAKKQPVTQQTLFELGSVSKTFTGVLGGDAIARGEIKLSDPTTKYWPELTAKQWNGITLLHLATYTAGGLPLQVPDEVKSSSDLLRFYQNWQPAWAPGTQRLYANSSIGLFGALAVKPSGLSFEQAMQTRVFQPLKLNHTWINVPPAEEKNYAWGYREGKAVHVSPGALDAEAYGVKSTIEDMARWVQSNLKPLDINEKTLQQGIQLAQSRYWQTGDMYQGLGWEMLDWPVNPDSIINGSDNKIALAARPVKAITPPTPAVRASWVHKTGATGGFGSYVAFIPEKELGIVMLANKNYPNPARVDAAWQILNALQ
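20 mM phosphate pH 7.0 + 0.01% (detergent screen) or 0.0001% Triton X-100; 5.3 nM AmpC reagent; cpd preinc 15 min RT; nitrocefin (800 uM stock) to start; A480 q20 s × 4 min; Activity was normalised to no-enzyme and no-compound control wells.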
Pf growth 96h: P. falciparum growth inhibition at 96 hours; 320,000 tested, 6.9% active; P. falciparum luciferase reporter growth, 96 h; Potency, µM (doses to about 28.7 µM), for inactives: at the highest dose activity change, negative = inhibition, actives largely listed as inhibitors; AID 504834; also: % is scaled to controls: 0 for no effect and ±100 for the full control effect
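Luminescence readout: decreased luciferase signal marks inhibited growth of reporter-expressing P. falciparum in infected red cells (2% hematocrit, 0.05% parasitemia final), exposed to compound two generations (96 h, 37 C, 5% CO2).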
Sm TGR inh: blocks Schistosoma mansoni thioredoxin glutathione reductase; Q962Y6; purified TGR, DTNB reduction, TNB absorbance 405 nm; Potency, µM (top dose mostly 114 µM), inactives show at the top dose activity change, negative = inhibition, most hits filed as inhibitors; 360,000 tested, 3% active; AID 485364; also: % is scaled to controls: 0 for no effect and ±100 for the full control effect; nearly all actives have a fitted effect of over 60% in size
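TGR 20 nM + NADPH 100 uM (dispensed conc.), cpd preinc 15 min RT; start with NADPH (500 uM addition) then DTNB (15 mM addition). Kinetic TNB absorbance, 405 nm filter. Four-parameter Hill fit across titration.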
AmpC detergent: AmpC beta-lactamase inhibition with detergent present; AmpC hydrolysis of nitrocefin, absorbance 480 nm, 0.01% Triton; P00811; 370,000 tested, 0.041% active; Potency, µM (top dose mostly 114 µM), without a hit: at the top dose activity change, negative = inhibition, hits mostly inhibitors;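 also: 0% = no-compound wells and -100% = no-enzyme wells; nearly all actives have a fitted effect of over 25% in size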
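AmpC (5.3 nM in the dispensed reagent) in 20 mM phosphate pH 7.0 with 0.01% (detergent screen) or 0.0001% Triton X-100 was preincubated with compounds for 15 min at room temperature. Nitrocefin was then added from an 800 uM solution, and hydrolysis was followed at 480 nm.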
An asterisk follows results filed as active; u = inconclusive; x = no result shown; [ ] = remark or other dose. Most compounds without a hit are left out; they make up all but 12% or so of the library. Unless noted, calls follow the shape of the dose curve; as a rule, active = well fitted curve in the direction sought with a large enough effect; inconclusive = small, poorly fitted or top-dose-only effect, or another doubt; inactive = no such curve, though single readings can be large; an effect the other way counts as inactive or inconclusive. Potency is read from the fitted curve at half-maximal effect.

SMILES	SARS PLpro yeast	Pf growth 48h	AmpC inh no detg	Pf growth 96h	Sm TGR inh	AmpC detergent
CC1=CCC2C(=O)N(c3cccc(C(=O)Nc4ccccc4Cl)c3)C(=O)C2C1 (centres undefined)	4%	-7%	2%	-20%	u	2%
CCCNCC1C(Oc2ccc(Cl)cc2Cl)C(=O)N1c1cccc(C)c1C (centres undefined)	-13%	u	-2%	-7%	11%	u
S=C(Nc1ccc(CN2CCCCC2)cc1)Nc1cccc(Cl)c1Cl	5%	u	-10%	114%	25µM*	u
C=CCN1CCc2c(cc(O)c(O)c2Cl)C(c2ccccc2)C1 (centres undefined)	2%	u	-51%	u	u	-2%
COc1cc(NC(=O)Cn2nnnc2-c2ccccc2F)cc(OC)c1OC	x	x	x	x	7%	15%
C=CCSc1nnc2c(n1)[nH]c1c(C)cccc12	-22%	x	-33%	12µM*	-5%[11.4 µM]	-6%
COc1ccc(-n2c(=O)c(CCC(=O)N3CCN(c4ccccc4O)CC3)nc3ccccc32)cc1	4%	3.7µM*	112%	8.3µM*	-1%	u
COc1ccc(N2CCN(C(=S)Nc3cc(C)cc(C)c3)CC2)cc1	2%	5%	-15%	41%	-21%	u
COC(=O)C1=C(C)NC(=O)/C1=C\c1cc(C)n(-c2ccccc2F)c1C	-1%	u	-24%	61%	14µM*	-4%
Cc1cc(C)n2ncc(/C(N)=N/OC(=O)Nc3ccc(Cl)cc3)c2n1	-1%	6%	-20%	31%	25%	7%
Cc1nn2c(C)c(C(=O)NCc3cccc(Br)c3)cnc2c1-c1ccccc1	x	x	x	x	-9%	-1%
C=CCn1c(C)cc(C(=O)Cn2ncc(Cl)c(Cl)c2=O)c1C	-29%	3%	-17%	9%	40µM*	u
CSc1nnc(C)c(=O)n1COC(=O)COc1ccc(Cl)cc1	-2%	3%	-12%	-22%	2%	2%
CC(=O)c1ccc(NC(=O)CCCN2C(=O)C(c3ccccc3)Oc3cccnc32)cc1 (centres undefined)	-5%	u	-17%	u	14%	-6%
COc1ccccc1N/C(N)=N/c1nc(C(F)(F)F)cc(=O)[nH]1	-2%	-24%	-19%	5%	15%	15%
Cc1nn(-c2ccc(C(=O)NCC(c3ccco3)N3CCCC3)cc2)c(C)c1Cl (centres undefined)	4%	u	113%	0.83µM*	-5%	-12%
O=C1c2ccccc2-c2onc3ccc(N4CCCC4)c1c23	1%	9.3µM*	105%	39%	18µM*	1%
COc1ccc(C)cc1S(=O)(=O)N1CCCC(C(=O)N2CCN(c3ccccc3)CC2)C1 (centres undefined)	-2%	7.4µM*	200%	10µM*	6%	8%
Cc1cccc(C)c1OCC(=O)N/N=C/C=C/c1ccco1	-10%	0%	-13%	0%	16µM*	7%
CCCNC(=O)CS(=O)Cc1nc(-c2ccccc2C)oc1C (centres undefined)	1%	x	0%	-23%	50µM*	u
Clc1ccc(-c2c[n+](Cc3cccc(Cl)c3)c3n2CCC3)cc1	0%	1.9µM*	-2%	0.26µM*	-1%	-10%
COc1ccc(CC(NC(C)=O)C(=O)NC2CCN(C(=O)c3ccccc3F)CC2)cc1 (centres undefined)	1%	-2%	-2%	5%	0%	3%
CCNC(=S)Nc1cc(OCC)c(NC(=O)c2ccco2)cc1OCC	0%	-17%	-2%	251%	2%	-3%
O=C(O)CSc1nnc(-c2ccccc2)c(-c2ccccc2)n1	-1%	-1%	-26%	2%	1%	0%
CC(=O)/C(C#N)=C1\NC(=O)C(Cc2ccc(C)c(C)c2)S1 (centres undefined)	-17%	-28%	-26%	u	0%	-6%
SMILES	SARS PLpro yeast	Pf growth 48h	AmpC inh no detg	Pf growth 96h	Sm TGR inh	AmpC detergent
O=C(OCn1ncc(Br)c(Br)c1=O)c1c(F)cccc1F	-16%	u	-23%	x	0.56µM*	u
C/C(=N\NP(=S)(c1ccccc1)c1ccccc1)c1ccc(O)cc1O	-2%	u	16µM*	u	-3%	9%
O=[N+]([O-])c1cccc(/C=N/n2c(-c3cccnc3)n[nH]c2=S)c1	9%	13%	-32%	39%	-18%	-9%
Cc1ccc2nc(SCC(=O)Nc3ccc4sc(C)nc4c3)c(C#N)cc2c1	4%	u	-17%	u	3%	-1%
Cc1ccc(N2CC(C(=O)Nc3ccc(Br)cc3)CC2=O)cc1 (centres undefined)	x	x	x	x	6%	-6%
O=C(OCc1cccc([N+](=O)[O-])c1)c1cc(=O)[nH]c2ccccc12	1%	31%	-17%	35%	x	-13%
Cc1ccc(N2C(=O)NC(=O)/C(=C/c3cnc(-c4ccccc4)nc3)C2=O)cc1C	13µM*	1%	-22%	50%	1.8µM*	-18%
O=C(O)CC(CNS(=O)(=O)c1ccccc1)c1ccccc1 (centres undefined)	6%	19%	2.5µM*	10µM*	8%	u
COc1ccc(CC(=O)N(Cc2ccccc2)c2cccc(C)c2)cc1OC	5%	u	93%	10µM*	5%	-1%
CCN(CC(=O)Nc1ccc(C(C)=O)cc1)CC(=O)Nc1ccccc1C(F)(F)F	-5%	9%	17%	-24%	32µM*	5%
Cc1ccc(/C=N/NC(=O)c2cccc(S(=O)(=O)Nc3ccccc3Cl)c2)s1	14%	4%	-24%	1%	2%	-15%
O=C(COC(=O)c1cnccn1)c1ccc(Cl)c([N+](=O)[O-])c1	-1%	3%	-17%	28%	40µM*	1%
O=C(O)COc1ccc(C(=O)c2cccs2)c(Cl)c1Cl	x	7%	x	3.8µM*	x	x
C=CCc1cccc(CNc2nc3ccccc3n2C(C)C)c1O	3%	4.7µM*	-9%	u	-22%	-13%
COc1ccc(C(=O)COC(=O)CCN2C(=O)C3C4CCC(C4)C3C2=O)cc1 (centres undefined)	-1%	7%	3%	-15%	2%	-10%
CCN(CC)CCNC(=O)c1ccc(NC(=O)Cc2cccc3ccccc23)cc1	-7%	u	14%	u	-6%	-7%
COc1cc2[nH]c(=O)n(Cc3ccc(C(=O)N4CCN(c5cc(Cl)ccc5C)CC4)cc3)c(=O)c2cc1OC	x	x	x	x	-20%	-2%
COc1cccc(CNC(=O)c2ccc(-n3c(C)cc4c3CCC(C)C4)cc2)c1 (centres undefined)	x	x	x	x	12%	19%
O=C(CCCCCn1c(=O)[nH]c2ccccc2c1=O)NCc1cccc(Cl)c1	x	x	x	x	4%	-3%
CCOCCCn1c(=S)[nH]c2cc(C(=O)N3CCC(C(N)=O)(N4CCCCC4)CC3)ccc2c1=O	-1%	-6%	32%	1%	2%	-5%

Source: PubChem BioAssay
